# Screens deposited in PubChem by several laboratories.
# Hits are enriched below; roughly 1.5% of the tested compounds scored in any of these assays.
# Myeloid diff 2 = myeloid differentiation induction. ER-HoxA9 myeloid progenitors, lysozyme-GFP differentiation, flow cytometry. calls only at 10 µM. 360,000 compounds, 1% hits. AID 624256;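 active = normalized GFP-positive differentiation at or above the plate's own cutoff, the solvent-only control mean plus 3 SD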;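 note: cells exposed to compound for four days before flow analysis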
# NOD2 RIPK2 PPI = NOD2-RIPK2 protein interaction inhibition; CHO BLA complementation NOD2-RIPK2, CCF4 ratio; inhibition, % at 4.98 µM; 360,000 compounds, 0.38% hits; in the data active = inhibition above about 21%
# TLR4 MyD88 comp = inhibitors of human TLR4-MyD88 binding; O00206+Q99836; HeLa CL3-4 TLR4/MyD88 BLA complementation, FRET ratio; 200,000 compounds, 0.18% hits; inhibition, % at 8.4 µM; in the data active = inhibition above about 25%
# TLR9-MyD88 inh = blocks human TLR9 binding to MyD88; Q9NR96+Q99836; CHO BLA complementation TLR9-MyD88, CCF4 FRET ratio; inhibition, % at 4.98 µM; 340,000 compounds, 0.21% hits; AID 504734;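 active = inhibition above the mean over all tested compounds plus 3 SD, cut at about 21% in these data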
# Target sequence (Q99836 whole entry, looked up): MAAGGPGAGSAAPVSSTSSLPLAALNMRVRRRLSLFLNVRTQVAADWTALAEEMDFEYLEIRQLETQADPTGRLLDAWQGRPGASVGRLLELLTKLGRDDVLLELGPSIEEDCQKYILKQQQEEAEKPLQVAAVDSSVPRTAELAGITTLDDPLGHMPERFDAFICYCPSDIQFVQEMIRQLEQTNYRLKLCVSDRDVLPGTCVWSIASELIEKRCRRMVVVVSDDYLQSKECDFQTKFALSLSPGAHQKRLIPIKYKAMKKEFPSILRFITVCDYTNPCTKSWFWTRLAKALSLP
# Target sequence (Q9NR96 whole entry, looked up): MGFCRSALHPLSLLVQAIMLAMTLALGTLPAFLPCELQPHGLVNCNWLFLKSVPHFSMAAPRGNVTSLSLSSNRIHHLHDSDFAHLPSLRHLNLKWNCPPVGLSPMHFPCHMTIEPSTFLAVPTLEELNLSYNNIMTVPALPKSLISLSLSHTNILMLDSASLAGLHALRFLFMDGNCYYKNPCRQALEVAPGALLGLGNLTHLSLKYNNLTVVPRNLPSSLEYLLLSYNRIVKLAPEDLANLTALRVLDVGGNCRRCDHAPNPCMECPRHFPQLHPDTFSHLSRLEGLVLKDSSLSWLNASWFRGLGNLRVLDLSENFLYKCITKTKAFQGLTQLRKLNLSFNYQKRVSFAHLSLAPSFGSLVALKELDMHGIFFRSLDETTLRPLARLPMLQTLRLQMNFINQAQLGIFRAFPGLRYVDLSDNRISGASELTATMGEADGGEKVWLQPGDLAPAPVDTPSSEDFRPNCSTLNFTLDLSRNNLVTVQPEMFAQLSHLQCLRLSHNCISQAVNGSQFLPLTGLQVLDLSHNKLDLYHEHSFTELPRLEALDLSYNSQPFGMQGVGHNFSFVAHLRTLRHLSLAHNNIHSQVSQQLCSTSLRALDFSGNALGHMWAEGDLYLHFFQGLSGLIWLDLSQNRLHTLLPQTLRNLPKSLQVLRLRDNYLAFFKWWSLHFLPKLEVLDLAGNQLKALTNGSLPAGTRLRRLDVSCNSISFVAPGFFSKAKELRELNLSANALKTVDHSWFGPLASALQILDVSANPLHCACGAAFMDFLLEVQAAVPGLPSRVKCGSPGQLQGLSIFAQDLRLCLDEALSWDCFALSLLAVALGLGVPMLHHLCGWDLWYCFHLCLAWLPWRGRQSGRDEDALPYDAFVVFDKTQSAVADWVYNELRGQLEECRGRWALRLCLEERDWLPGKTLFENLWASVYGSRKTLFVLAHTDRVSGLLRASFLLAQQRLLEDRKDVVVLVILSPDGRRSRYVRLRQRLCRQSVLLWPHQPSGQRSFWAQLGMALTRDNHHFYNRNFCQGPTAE
# Myeloid diff CP1 = myeloid differentiation induction; shares compounds with Myeloid diff 2; ER-HoxA9 myeloid progenitors, GFP/Mac1 double-positive flow; calls only; 2,300 compounds, 2% hits;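 active = share of green or green-and-red cells above 9 and 9% in run 1 or 4 and 3% in run 2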
# GFP autofluor = counter-screen for myeloid differentiation promoters: compound fluorescence | fluorescence response, % (concentration not given with the values) | AID 651707 | ER-HoxA9 myeloid progenitors, no estrogen, GFP autofluorescence flow cytometry; vehicle wells 0%, positive control 100% | shares compounds with Myeloid diff 2 | 2,300 compounds, 7.4% hits;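 active = over 5% cells positive for green fluorescent reporter, or over 2% positive for both it and APC stain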
# Calls only; n = inactive; u = inconclusive; x = no result shown; + = active, no number.
SMILES,Myeloid diff 2,NOD2 RIPK2 PPI,TLR4 MyD88 comp,TLR9-MyD88 inh,Myeloid diff CP1,GFP autofluor
COc1ccc(CNC(=O)CCS(=O)(=O)c2ccc3nc(C)sc3c2)cc1,n,n,x,x,x,x
COc1cccc(C(=O)Nc2ncc3c(n2)CC(c2ccc(OC)cc2OC)CC3=O)c1 (stereo not given),n,n,n,n,n,n
Cc1nc(NCCO)c(C#N)c2c1COC(C)(C)C2,+,n,n,n,n,n
Cc1ccc(C)c(N(CC(=O)NC2CCCC2)C(=O)c2oc(C(C)(C)C)cc2C)c1,n,n,n,n,n,n
Cc1nc2ccc(NC(=O)c3cccs3)cc2c(=O)n1Cc1ccc(Cl)cc1,+,n,n,n,n,n
CCS(=O)(=O)CCSc1nc(C)cc(C)c1C#N,n,n,n,n,x,x
CC1CC(C)CN(C(=O)COC(=O)c2ccc(S(=O)(=O)N(C)c3ccccc3)cc2)C1 (stereo not given),n,n,x,n,n,n
CNC(=O)C1(C)Cc2c(-c3ccc(NC(C)=O)cc3)ccnc2O1 (stereo not given),n,n,x,x,x,x
CCOC(=O)C1=CCC(c2ccccc2Cl)N(S(=O)(=O)c2ccc(C)cc2)C1 (stereo not given),n,n,x,x,x,x
CCOc1ccc(NC(=O)c2cc3ccccc3cc2O)cc1,n,n,x,n,x,x
C=C1C(=O)[C@]23C[C@H]1CC[C@H]2[C@]1(C)[C@@H](OC(C)=O)CC[C@@](C)(C(=O)O)[C@H]1C[C@@H]3O,u,n,x,x,x,x
C#CCOCCOCCOCCNc1nc(N2CCN(C(=O)[C@H]([C@@H](C)CC)n3cc([C@@H](N)CO)nn3)CC2)nc(N2CCN(C(=O)[C@H]([C@@H](C)CC)n3cc([C@@H](N)Cc4ccc(O)cc4)nn3)CC2)n1,n,n,n,n,x,x
CCOC(=O)c1c(C)[nH]c(C(=O)OCC(=O)NCCc2ccc(OCC)c(OCC)c2)c1C,+,n,x,n,n,n
CC1=CC2(C)NC(=O)C(C)C12 (stereo not given),n,n,x,n,x,x
CCc1c(-c2cccc(OC)c2)ncn1Cc1cccc(-c2ccccc2)c1,n,n,x,x,x,x
O=C(NC1CCCC1)C(C1CC1)n1c(-c2ccccn2)nc2ccccc21 (stereo not given),n,n,x,x,x,x
COc1ccc2[nH]c3c(c2c1)[C@@H]1CCN2C(=O)CCC[C@H](C3)[C@H]12,+,n,x,n,n,n
CCCCC(=O)N(C)c1c(CC)nc2c(OCC(=O)N(C)C)cccn12,n,n,x,x,x,x
COc1ccc(C(=O)CC(c2ccccc2)S(=O)(=O)c2ccc(C)cc2)cc1 (stereo not given),x,x,n,x,x,x
CCOC(=O)[C@]12CCCC=C1N(Cc1ccccc1)C(=O)[C@H](CC(=O)NCC1CCCCC1)C2,n,n,x,x,x,x
Cc1sc(NC(=O)c2ccccc2)c(C(c2ccccn2)N2CCN(CCO)CC2)c1C (stereo not given),n,n,n,n,n,n
COc1ccc(S(=O)(=O)N2CCOC2CNC(=O)C(=O)NCc2ccccn2)cc1OC (stereo not given),+,n,x,n,n,n
CN(C)S(=O)(=O)c1cccc(NC(=O)COC(=O)CCc2nc3ccccc3s2)c1,n,n,n,n,n,n
Cc1cc2c(cc1C)-n1nnnc1C(N1CCN(CC(=O)NC(C)C)CC1)C(=O)N2 (stereo not given),n,n,x,x,x,x
COCCNS(=O)(=O)c1ccc2c3c(cccc13)C(=O)N2C,n,n,n,n,x,x
SMILES,Myeloid diff 2,NOD2 RIPK2 PPI,TLR4 MyD88 comp,TLR9-MyD88 inh,Myeloid diff CP1,GFP autofluor
O=C(Nc1ccccc1C(=O)Nc1ccccc1C(=O)O)c1ccccc1,n,n,x,n,x,x
O=C1NC[C@H](CCCCN2C[C@H](Cc3ccccc3)N(CCc3ccc(O)cc3)C(=O)C2=O)N(CC2CCCCC2)C1=O,n,n,x,x,x,x
CCOc1ccc(N(C)c2ccc(/C=C3/SC(=S)NC3=O)cc2)cc1,n,n,x,n,x,x
N#Cc1c(NC(=O)c2ccc(Br)o2)n(-c2ccccc2)c2nc3ccccc3nc12,+,n,x,n,n,n
CC(C)(C)c1nnc(NC(=O)Nc2ccc(Cl)cc2)s1,+,n,x,n,n,n
COc1cc(/C=C2/SC(=NCc3ccccc3)N(Cc3ccccc3)C2=O)ccc1O,n,n,n,n,x,x
COc1ccc(Cc2n[nH]c(=O)c3ccccc23)cc1OC,n,n,n,n,n,n
COc1ccc(-n2c(N)c(C(=O)NCc3ccco3)c3nc4ccccc4nc32)cc1OC,+,n,n,n,n,n
CCOC(=O)[C@]12CCC=C1N(CCC1=CCCCC1)C(=O)[C@H](CC(=O)N1CCCCC1)C2,n,n,x,x,x,x
COc1cccc2c1OC[C@@H](CO)[C@H]2N(C)C(=O)Nc1ccc(Cl)cc1Cl,n,n,n,n,n,n
O=C1C=C(Nc2ccccc2O)c2ccccc2C1=O,n,n,n,n,x,x
COc1ccc(C2=Nc3ccccc3N(C(=O)c3ccc(C(F)(F)F)cc3)C2C(=O)NCc2ccccc2)cc1 (stereo not given),n,n,x,x,x,x
OC[C@@H]1CN(Cc2ccccc2)C[C@H](n2cnc3c(NCc4ccco4)ncnc32)O1,+,n,x,x,n,n
CCCNC(=O)c1cc2c(c(-c3cccc(-c4ccccc4F)c3)n1)[C@H](CCO)N(C(=O)CC1CC1)C2,n,n,x,x,x,x
COC(=O)c1cccc(CC2(C)C(=O)Nc3cc(-c4ccccc4Cl)ccc32)c1 (stereo not given),n,n,x,x,x,x
CC1CC(C)(C)CC2(C1)NC(=O)N(CC(=O)Nc1ccc3c(c1)OCO3)C2=O (stereo not given),n,n,x,n,x,x
CC(NC(=O)Nc1ccc(O)cc1)(C(F)(F)F)C(F)(F)F,n,n,n,n,x,x
OC[C@@H]1CN(Cc2ccc(-c3ccccc3)cc2)C[C@H](n2cnc3c(NCc4ccco4)ncnc32)O1,n,n,x,x,x,x
O=C(Cc1cccc(NC(=O)C2CCN(C(=O)C3CCC3)CC2)c1)Nc1cccc(C(=O)N2CCCC2)c1,n,n,x,n,n,n
Cc1ccc(-c2cc(C(=O)N/N=C/c3ccc([N+](=O)[O-])o3)c3ccccc3n2)o1,u,n,x,n,x,x
O=C1C=C(C#Cc2ccccc2)C[C@@H](c2ccc(F)cc2)C1,n,n,x,n,x,x
COC(=O)[C@]12CCCCC=C1N(Cc1ccc3c(c1)OCO3)C(=O)[C@H](CC(=O)N1CCSCC1)C2,n,n,x,x,x,x
CC1(C)CC(=O)C=C(Nc2ccc(C(=O)O)cc2)C1,+,n,n,n,n,n
NS(=O)(=O)c1ccc(CNC(=S)Nc2cc(S(=O)(=O)N3CCOCC3)ccc2Cl)cc1,n,n,x,n,x,x
N#CC1=C(S)N(c2ccccc2)C(c2ccc(-c3cc(Cl)ccc3Cl)o2)NC1=O (stereo not given),n,n,n,n,n,n
CCOC(=O)c1c(NC(=O)c2ccccc2Cl)sc2c1CCc1ccccc1-2,n,n,n,n,x,x
Cc1ccc(C)c2[nH]c(=O)c(C(c3nnnn3C(C)(C)C)N3CC=C(c4ccc(F)cc4)CC3)cc12 (stereo not given),+,n,n,n,n,n
Cc1[nH]c2ccccc2c1C(=O)COC(=O)c1ccc([N+](=O)[O-])s1,n,n,n,n,n,n
